Our source for the growth values is PubChem BioAssay (NCI).

About 83,000 compounds went through this panel and 20% of them were active in at least one assay; those are over-represented in the sample as a whole.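 Assay: single dose, 48 h. Readout: percent growth (0 = no net growth; negative = cell death). Active: <10.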 A number with no mark means an inactive call. Calls of active or inactive are those of the source.

Assay in all cases: NCI-60 one-dose screen, 48 h (100 = growth as untreated, 0 = no growth, -100 = all killed)
One test deals with DU-145 prostate. The settings on record: 10 µM unless noted.
The test system of another test is K-562 leukemia. The note with it: 10 µM unless noted.
The test system of a further test is MALME-3M melanoma. The note with it: 10 µM unless noted.
A further test concerns MDA-MB-231 breast. The note with it: 10 µM unless noted.
The test system of the next test is RXF 393 renal. The note with it: 10 µM unless noted.
A further test concerns SF-268 CNS. The note with it: 10 µM unless noted.
Another test relates to SF-295 CNS. The settings on record: 10 µM unless noted.
Another test has as its system SF-539 CNS. The settings on record: 10 µM unless noted.
In another test the test system is UACC-257 melanoma. The note with it: 10 µM.
For another test, the system named is M14 melanoma. The settings on record: 10 µM unless noted.

For `COc1ccc(OC)c(-c2ccc(-c3ccccc3N)c3[nH]c4ccccc4c23)c1`, the growth in the test on DU-145 prostate is 89.6%; with K-562 leukemia, 76.2%; in the test with MALME-3M melanoma it was 85%; with MDA-MB-231 breast it was 74.1%; in the test with RXF 393 renal, 98.2%; with SF-268 CNS it was 79.1%. Moreover, the growth in the test on SF-295 CNS was 99.4%; in the test with SF-539 CNS it was 93.2%; in the test with UACC-257 melanoma, 85%; in the test with M14 melanoma it was 84.6%.

`O=C(CN1CCN(c2cc3c(cc2F)c(=O)c(C(=O)O)cn3C2CC2)CC1)Nc1ccc(C(=O)/C=C/c2ccc(Cl)cc2)cc1`: the growth with DU-145 prostate was 120%; in the test on K-562 leukemia it was 104%; with MALME-3M melanoma, 100%; with MDA-MB-231 breast, 115%; in the test on RXF 393 renal, 94.1%; in the test with SF-268 CNS it was 121%. Besides, the growth was 82.1% in the test with SF-295 CNS, 99.5% in the test on SF-539 CNS, 103% in the test on UACC-257 melanoma and 96.3% in the test with M14 melanoma.

`O=C(NCCCN1CCN(CCCNC(=O)C2CCCCC2)CC1)C1CCCCC1`: the growth was 110% in the test with DU-145 prostate; 92.7% with K-562 leukemia; 94% with MALME-3M melanoma; 108% in the test with MDA-MB-231 breast; 119% in the test on RXF 393 renal; 104% in the test on SF-268 CNS. Moreover, the growth is 84.5% in the test with SF-295 CNS, 96.7% with SF-539 CNS, 97.1% in the test with UACC-257 melanoma and 98.6% in the test on M14 melanoma.

For `COc1ccc(/C=C2\CCCC3=C2NC(C)=NC3c2ccc(OC)c(OC)c2)cc1OC` (stereo not given), the growth in the test with DU-145 prostate is 7.29% (active); in the test with K-562 leukemia, 5.92% (active); with MALME-3M melanoma, -0.933% (active); with MDA-MB-231 breast it was 7.16% (active); with RXF 393 renal, -16.6% (active); with SF-268 CNS it was 20%. For the same molecule, the growth with SF-295 CNS is 3.05% (active); with SF-539 CNS, 17.1%; in the test with UACC-257 melanoma, 20.2%; in the test with M14 melanoma, -42.1% (active).

With `CCCCCCCCCCCCNC(=S)N/N=C/c1ccc(Cl)c(Cl)c1`, the growth in the test on DU-145 prostate was 116%; in the test with K-562 leukemia, 97.2%; in the test with MALME-3M melanoma, 113%; with MDA-MB-231 breast, 104%; in the test with RXF 393 renal, 108%; in the test with SF-268 CNS, 118%. Also, the growth in the test on SF-295 CNS was 98.3%; with SF-539 CNS, 94.2%; with UACC-257 melanoma, 107%; with M14 melanoma it was 105%.

`COc1ccc(-c2cn[nH]c2-c2cc(OC)c3c(c2)OCCO3)cc1`: the growth is 9.03% (active) in the test on DU-145 prostate; 9.59% (active) with K-562 leukemia; 97.9% in the test on MALME-3M melanoma; 17.1% in the test with MDA-MB-231 breast; -14% (active) in the test on RXF 393 renal; 25.1% in the test on SF-268 CNS. Also, the growth in the test on SF-295 CNS is 28.7%; in the test on SF-539 CNS, -34.3% (active); with UACC-257 melanoma it was 75%; in the test with M14 melanoma, 10.6%.

As to `Cc1ccc(Nc2ncnc3c2sc2ncccc23)cc1`, the growth in the test on DU-145 prostate was 108%; in the test on K-562 leukemia, 53.8%; in the test with MALME-3M melanoma, 107%; with MDA-MB-231 breast, 103%; with RXF 393 renal, 88.2%; with SF-268 CNS, 97.6%. In addition, the growth in the test on SF-295 CNS was 110%; in the test with SF-539 CNS, 100%; with UACC-257 melanoma it was 99.5%; in the test with M14 melanoma, 101%.

Turning to `COc1ccc(C2SCC(=O)N2NC(=O)c2ccc(NC(=O)c3ccccn3)cc2)cc1OC` (stereo not given), the growth in the test with DU-145 prostate was 105%; in the test on K-562 leukemia, 95.9%; with MALME-3M melanoma it was 105%; with MDA-MB-231 breast, 102%; in the test on RXF 393 renal, 103%; with SF-268 CNS, 96.5%. Moreover, the growth in the test on SF-295 CNS was 101%; with SF-539 CNS, 98.8%; with UACC-257 melanoma, 92.2%; with M14 melanoma, 102%.

For `COc1ccc(Cn2cc(COc3cc(/C=C/C(=O)c4cc(OC)c(OC)c(OC)c4)ccc3OC)nn2)cc1`, the growth in the test with DU-145 prostate is 88.5%; with K-562 leukemia it was 12%; with MALME-3M melanoma it was 101%; in the test with MDA-MB-231 breast it was 84.9%; in the test with RXF 393 renal, 90.3%; with SF-268 CNS, 94.6%. The growth in the test with SF-295 CNS is 32.2%; in the test with SF-539 CNS, 49.2%; in the test with UACC-257 melanoma, 96.1%; in the test with M14 melanoma, 90.9%.

On to `COc1ccc(C2CC(=O)Nc3c2c(C)nn3-c2nc3ccccc3[nH]2)cc1OC` (stereo not given), for which the growth is 86.6% with DU-145 prostate; 63% in the test with K-562 leukemia; 38.5% in the test with MALME-3M melanoma; 87.1% in the test on MDA-MB-231 breast; 12.2% in the test on RXF 393 renal; 69.9% with SF-268 CNS. Moreover, the growth with SF-295 CNS was -9% (active); with SF-539 CNS it was 97.7%; with UACC-257 melanoma it was 89%; in the test on M14 melanoma, 48.1%.

In the case of `NCCSC(c1ccccc1)(c1ccccc1)c1ccccc1`, the growth in the test with DU-145 prostate was -1.74% (active); in the test on K-562 leukemia it was 3.65% (active); in the test with MALME-3M melanoma, 27.5%; with MDA-MB-231 breast it was -24.2% (active); in the test with RXF 393 renal it was -7.93% (active); with SF-268 CNS, 27.4%. Besides, the growth was -45.9% (active) in the test on SF-295 CNS, -46.1% (active) in the test with SF-539 CNS, 47.7% with UACC-257 melanoma and -9.88% (active) in the test on M14 melanoma.

As for `Clc1ccc(/C=C/c2nc(N3CCOCC3)c3nc(Cl)c(Cl)cc3n2)cc1`, the growth is 103% in the test with DU-145 prostate; 79.3% with K-562 leukemia; 113% in the test with MALME-3M melanoma; 110% in the test with MDA-MB-231 breast; 117% with RXF 393 renal; 97.3% in the test on SF-268 CNS. The growth in the test with SF-295 CNS was 91.9%; in the test on SF-539 CNS it was 98.6%; in the test with UACC-257 melanoma, 106%; in the test on M14 melanoma, 96.4%.

On to `CCOC(=O)C(Cc1ccccc1)n1c(O)c(C=Nc2ccc(C(=O)OCCN(CC)CC)cc2)sc1=O` (stereo not given), for which the growth in the test on DU-145 prostate was 106%; in the test with K-562 leukemia, 89.3%; in the test with MALME-3M melanoma, 90.1%; in the test with MDA-MB-231 breast it was 89.3%; in the test on RXF 393 renal, 84.7%; with SF-268 CNS it was 97.2%. Moreover, the growth in the test with SF-295 CNS is 104%; in the test with SF-539 CNS, 86.5%; with UACC-257 melanoma, 77.4%; with M14 melanoma, -36.1% (active).

As to `Nc1c(C(=O)Nc2cccc(C(F)(F)F)c2)sc2nc3c(cc12)CCCCCC3`, the growth in the test with DU-145 prostate is 20.8%; in the test on K-562 leukemia it was 17%; in the test with MALME-3M melanoma, -20.6% (active); with MDA-MB-231 breast, -12.9% (active); in the test on RXF 393 renal, -49.1% (active); in the test on SF-268 CNS, 12.7%. Further, the growth is 2.51% (active) in the test with SF-295 CNS, -86.9% (active) in the test on SF-539 CNS, 7.85% (active) in the test on UACC-257 melanoma and 47.1% with M14 melanoma.
